PubChem BioAssay AID1018 (Sanford-Burnham Center for Chemical Genomics, 2008)
Among all 200,000 compounds or so, about 15 (0.007%) were called active. This is one part of a sample in which actives are shown more often than they occur. No stated cut-off is given here; in the data, active means displacement above about 50%; inactive means the rest.

molecular target: E3 ubiquitin-protein ligase XIAP (Homo sapiens) (UniProt P98170); experiment: small molecules displacing peptide from XIAP – biochemical, IAP family, fluorescence polarization (AID 1018); conditions: XIAP BIR domain, at 20 µM, hits give high values
Sequence (P98170 whole entry, looked up, the tested form may be a part): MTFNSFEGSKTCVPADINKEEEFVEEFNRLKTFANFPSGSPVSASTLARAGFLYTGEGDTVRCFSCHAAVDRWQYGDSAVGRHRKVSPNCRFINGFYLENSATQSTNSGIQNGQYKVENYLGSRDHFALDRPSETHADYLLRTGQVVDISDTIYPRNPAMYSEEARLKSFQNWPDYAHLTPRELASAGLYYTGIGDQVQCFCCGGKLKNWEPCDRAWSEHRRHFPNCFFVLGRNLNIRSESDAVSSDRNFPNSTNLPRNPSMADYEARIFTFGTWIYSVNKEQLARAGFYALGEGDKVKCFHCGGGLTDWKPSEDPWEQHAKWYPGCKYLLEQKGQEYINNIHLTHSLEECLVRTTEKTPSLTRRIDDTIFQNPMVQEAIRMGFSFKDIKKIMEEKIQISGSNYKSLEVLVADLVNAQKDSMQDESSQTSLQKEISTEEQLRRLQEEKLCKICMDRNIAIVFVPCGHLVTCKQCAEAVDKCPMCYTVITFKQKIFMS

Q: Which displacement does the source give for O=C(COc1cccc(NC(=O)c2cccc([N+](=O)[O-])c2)c1)c1ccc(F)cc1 here?
A: 59.8% (active)

Q: How did the displacement turn out when CCN1/C(=C/c2ccc3cc(C)ccc3[n+]2CC)Sc2ccccc21 was run?
A: -5.1% (inactive)

Q: Cc1nn2cc(-c3ncc(C(F)(F)F)cc3Cl)cnc2c1Br was tested. Which displacement did it give?
A: -5.1% (inactive)

Q: With COc1ccc(NC(=O)OCCN2CCN(Cc3ccccc3)CCC2=O)cc1 as the compound, how does the displacement read?
A: -8% (inactive)

Q: With c1ccc(Cn2nnc3c(NCc4ccc5c(c4)OCO5)nc(C4CC4)nc32)cc1 as the compound, how does the displacement read?
A: -10.8% (inactive)

Q: Which displacement does the source give for COc1ccc(NC(=O)c2cc(OC)c(OC)cc2OC)c(S(=O)(=O)N2CCOCC2)c1 here?
A: -3.3% (inactive)

Q: With COc1ccccc1CCc1nnc(CCC(=O)NCCCOc2cccnc2)o1 as the compound, how does the displacement read?
A: -4.3% (inactive)

Q: With CC1CCN(S(=O)(=O)c2ccc(N/N=C(/C#N)C(N)=O)cc2)CC1 as the compound, how does the displacement read?
A: -6.4% (inactive)

Q: Which displacement does the source give for O=c1[nH]c2cc3c(cc2cc1CN(Cc1cccnc1)C(=S)NCc1ccco1)OCO3 here?
A: -8.9% (inactive)

Q: For O=C(O)/C=C\C(=O)NCc1cccnc1, which displacement is on record?
A: -9.2% (inactive)

Q: Which displacement does the source give for CC(=O)C(C)Oc1cc(C)cc2oc(=O)c(C)c(C)c12 (stereo not given) here?
A: -5.9% (inactive)

Q: With CC1CN(CC(O)COC(c2ccccc2)c2ccccc2)CC(C)O1 (stereo not given) as the compound, how does the displacement read?
A: -4.7% (inactive)

Q: With O=C(NC1CCCc2ccccc21)c1ccc(S(=O)(=O)N2CCOCC2)cc1 (stereo not given) as the compound, how does the displacement read?
A: -3.4% (inactive)

Q: With O=C(COC(=O)CCc1nc2ccccc2s1)Nc1cccc(S(=O)(=O)N2CCOCC2)c1 as the compound, how does the displacement read?
A: -5.8% (inactive)

Q: With CC(=O)c1cc(-c2ccccc2)n(CC(=O)Nc2cc(C)cc(C)c2)c1C as the compound, how does the displacement read?
A: -1% (inactive)

Q: Which displacement does the source give for S=c1[nH]nc(CN2CCCCC2)n1-c1ccc(Cl)cc1 here?
A: -9.6% (inactive)

Q: Which displacement does the source give for O=C(c1ccc2c(=O)n(C3CCCC3)c(=S)[nH]c2c1)N1CCCCCC1 here?
A: 68.1% (active)

Q: With CCOC(=O)C(=O)Nc1cc(Cl)ccc1C as the compound, how does the displacement read?
A: -10.6% (inactive)

Q: For Cc1cc(=O)[nH]c(S/C=C/c2ccccc2)n1, which displacement is on record?
A: 0.7% (inactive)

Q: With COC(=O)c1c(Cl)c2n3ccccc3c(C)c(-c3ccccc3)c-2c1C(=O)OC as the compound, how does the displacement read?
A: -0.6% (inactive)

Q: With CC(=O)Nc1ccc(NC(=O)C(C)c2cccc(C(=O)c3ccccc3)c2)cc1 (stereo not given) as the compound, how does the displacement read?
A: 2.4% (inactive)

Q: Which displacement does the source give for CCOC(=O)Nc1ccc(OC)cc1S(=O)(=O)N1CCCCC1 here?
A: -2.5% (inactive)

Q: How did the displacement turn out when COc1ccccc1N(C)S(=O)(=O)c1ccc(C(=O)Nc2ccc3nc(C)sc3c2)cc1 was run?
A: 1.3% (inactive)

Q: CCc1ccc(C(=O)COC(=O)CNC(=O)c2ccc(N3C(=O)c4ccccc4C3=O)cc2)cc1 was tested. Which displacement did it give?
A: -2.7% (inactive)

Q: How did the displacement turn out when COc1ccc(C(=O)NC(=S)N2CC(C)OC(C)C2)cc1OC (stereo not given) was run?
A: -1.8% (inactive)

Q: How did the displacement turn out when CCOC(=O)c1ccc(NC(=O)N2CCN(CCc3ccccc3)CC2)cc1 was run?
A: -8.1% (inactive)

Q: Which displacement does the source give for Cc1ccc(C2NC(=O)NC3=C2CCc2ccccc23)cc1 (stereo not given) here?
A: -5.1% (inactive)

Q: Which displacement does the source give for CN(C)C(CNC(=O)Cc1cccc(C(F)(F)F)c1)c1ccco1 (stereo not given) here?
A: -10.8% (inactive)

Q: With Cc1ccc(N2N=C(c3ccc(Br)cc3)CCC2=O)cc1 as the compound, how does the displacement read?
A: -4.4% (inactive)

Q: For O=C(Cn1cc(CCO)nn1)N1CCNCC1, which displacement is on record?
A: -26.3% (inactive)

Q: For CN1CCN(C2CCCCCC2)CC1, which displacement is on record?
A: -7.6% (inactive)

Q: O=C(COc1ccc(Cl)cc1[N+](=O)[O-])N/N=C/c1cccs1 was tested. Which displacement did it give?
A: -10.2% (inactive)

Q: How did the displacement turn out when O=C(c1ccc2c(=O)n(C3CCCC3)c(=S)[nH]c2c1)N1CCN(C2CCCCC2)CC1 was run?
A: -21.2% (inactive)

Q: For O=C(/C=C/c1ccco1)NCC(=O)N/N=C/c1ccccc1[N+](=O)[O-], which displacement is on record?
A: -3.9% (inactive)

Q: Which displacement does the source give for Cc1ccc(C)c2[nH]c(=O)c(CN(Cc3ccco3)C(=S)NCC3CCCO3)cc12 (stereo not given) here?
A: 0.3% (inactive)
